The results in this text go back to the antibiotic and cytotoxicity screens of Wong et al. (2023).

Hit rate of the full screen: of about 39,000 compounds, about 500 (1.3%) were called active. What follows is part of a selection rich in actives, with near analogues and random picks from the rest.

The assay deals with S. aureus RN4220. Briefly: growth inhibition call (relative growth <= 0.2). To be noted: 50 µM.
Consider `C[C@H](CO)N1C[C@H](C)[C@H](CN(C)C(=O)Nc2ccc(C(F)(F)F)cc2)Oc2c(NC(=O)Nc3ccccc3)cccc2C1=O`, for which the growth inhibition call is “inactive”.

On to `O=C(C[C@H]1CC[C@H]2[C@@H](COC[C@@H](O)CN2C(=O)Nc2ccc(Cl)c(Cl)c2)O1)NCc1ccncc1`, for which the growth inhibition call is “inactive”.

Regarding `C[C@@H]1CN([C@H](C)CO)S(=O)(=O)c2ccc(C#CCN(C)C)cc2O[C@@H]1CN(C)Cc1ccccn1`, the growth inhibition call was “inactive”.

Regarding `C[C@@H]1CN([C@H](C)CO)C(=O)c2cc(NS(=O)(=O)c3cccs3)ccc2O[C@@H](C)CCCCO[C@@H]1CN(C)S(=O)(=O)c1ccc(Cl)cc1`, the growth inhibition call was “inactive”.

For the compound `COc1ccc(NC(=O)Nc2cccc3c2O[C@H](CN(C)Cc2ccc(-c4ccccc4)cc2)[C@H](C)CN([C@H](C)CO)C3=O)cc1`, the growth inhibition call is “inactive”.

As to `COc1ccc2c3c([nH]c2c1)[C@H](CO)N(C[C@]13CCN(CC1)CC1CCCC1)C(=O)Nc1cccc(c1)F`, the growth inhibition call is “inactive”.

Regarding `Cc1ccccc1-c1cc(N2CCN(C)CC2)ncc1N(C)C(=O)C(C)(C)c1cc(C(F)(F)F)cc(C(F)(F)F)c1`, the growth inhibition call is “active”.

`Cc1noc(C)c1NC(=O)Nc1ccc2c(c1)C(=O)N([C@H](C)CO)C[C@@H](C)[C@H](CN(C)Cc1ccc3c(c1)OCO3)OCCCC[C@@H](C)O2`: the growth inhibition call was “inactive”.

Consider `COc1ccc(COC[C@]23N=C4SCc5ccccc5CN4[C@H](c4ccccc4O2)[C@H]3COC(=O)NCCCCCC(=O)NO)cc1`, for which the growth inhibition call was “inactive”.

Consider `C[C@@H]1CN([C@@H](C)CO)C(=O)c2cc(NC(=O)Nc3cccc4ccccc34)ccc2O[C@@H]1CN(C)Cc1ccc(C(F)(F)F)cc1`, for which the growth inhibition call was “inactive”.

As for `CO[C@@H](CN(C)C(=O)C1CCOCC1)[C@@H](C)CN(C(=O)Nc1ccc(C(F)(F)F)cc1)[C@H](C)CO`, the growth inhibition call was “active”.

As for `O=C(NCCO)c1nc(NCCO)c2ccccc2n1`, the growth inhibition call was “inactive”.

As to `C[C@H]1CCCCO[C@H](CN(C)S(=O)(=O)c2ccc(Cl)cc2)[C@@H](C)CN([C@@H](C)CO)C(=O)c2cc(NC(=O)Nc3ccc4c(c3)OCO4)ccc2O1`, the growth inhibition call is “inactive”.

Take `Cc1[nH]c2ccccc2c1C(=O)CSc1ccc(Cl)cc1`: the growth inhibition call was “inactive”.

Take `Cc1ccc(S(=O)(=O)Nc2ccc3c(c2)C(=O)N([C@@H](C)CO)C[C@H](C)[C@@H](CN(C)CC2CCCCC2)OCCCC[C@H](C)O3)cc1`: the growth inhibition call is “inactive”.

Regarding `CC[C@H](C)[C@H](N)C1=N[C@H](C(=O)N[C@@H](CC(C)C)C(=O)N[C@@H]2CCC(=O)[O][Zn][O]C(=O)C[C@H]3NC(=O)[C@H](Cc4c[nH]cn4)NC(=O)[C@@H](Cc4ccccc4)NC(=O)[C@H]([C@@H](C)CC)NC(=O)[C@@H](CCCN)NC(=O)[C@H](CCCCNC(=O)[C@H](CC(N)=O)NC3=O)NC(=O)[C@H]([C@@H](C)CC)NC2=O)CS1`, the growth inhibition call is “active”.

In the case of `C[C@H]1CCCCO[C@H](CN(C)C(=O)C2CCCCC2)[C@@H](C)CN([C@@H](C)CO)C(=O)c2cc(NC(=O)c3ccccc3)ccc2O1`, the growth inhibition call is “inactive”.

For `CC(C)(c1cc(Br)c(O)c(Br)c1)c1cc(Br)c(O)c(Br)c1`, the growth inhibition call was “active”.

Turning to `COc1ccc(S(=O)(=O)N(C)C[C@H]2Oc3ccc(NS(=O)(=O)c4c(C)noc4C)cc3C(=O)N([C@@H](C)CO)C[C@@H]2C)cc1`, the growth inhibition call is “inactive”.
